A selection: hits, their analogues and other compounds. The true share with any hit is near 2.8%.
AHR act = activators of human aryl hydrocarbon receptor. activation, % at 5 µM. actives 2.5% (n = 320,000). AHR-responsive luciferase reporter cells, luminescence. P35869; in the data active means activation above about 47%;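 further: 0% = vehicle wells and 100% = reference agonist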
PolyA inh = yeast polyadenylation inhibition; activity score, % at 12 µM; actives 0.02% (n = 300,000); AID 1875; S. cerevisiae SKY197-pL101 polyadenylation reporter, beta-gal luminescence; efflux-impaired pdr1/pdr3 knockout yeast; score 100 = 6 SD above DMSO;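 active means lowest replicate activity score at least 50, where 100 means six control SD above control mean; inconclusive means lowest score under 50 but half or more replicates reach 50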;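 further: yeast exposed to compound for 9 h at 30 °C; higher score means more reporter readthrough which indicates perturbed polyadenylation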
HIF activator = HIF pathway transcriptional activation; U2OS HRE-luciferase reporter, luminescence; normalized: DMSO 0%, desferrioxamine 100%; activation, % at 7.5 µM (by protocol); AID 1910; actives 0.32% (n = 300,000);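 active means mean activation of at least 10% of the iron chelator positive control signal, with at least half of replicates also reaching 10%; inconclusive means mean and replicate majority disagree about reaching 10%; inactive means mean and most replicates under 10%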
Platelet DG rel = modulates dense granule release in human platelets; human platelet-rich plasma, SFLLRN dense granule ATP release, luminescence; inhibition, %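 (compounds screened at 7.5 µM in platelet-rich plasma)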; actives 0.22% (n = 300,000);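 active means mean replicate score, as percent of positive control, at or above 50; inconclusive means mean below 50 but at least one replicate at or above 50; inactive means mean and every replicate below 50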
p-CIP stab down = lowers stability of the mouse p/CIP coactivator protein; Q05BA5; F442A p/CIP-EGFP cells, EGFP fluorescence, 16 h; decrease of EGFP signal, % at 10 µM; actives 0.01% (n = 290,000);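 active means EGFP signal decrease of at least 30% at 10 µM or well 3 SD below plate mean, unless failing retest; inactive means the rest, including hits failing retest or dose response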
Target sequence (Q05BA5 1-1403): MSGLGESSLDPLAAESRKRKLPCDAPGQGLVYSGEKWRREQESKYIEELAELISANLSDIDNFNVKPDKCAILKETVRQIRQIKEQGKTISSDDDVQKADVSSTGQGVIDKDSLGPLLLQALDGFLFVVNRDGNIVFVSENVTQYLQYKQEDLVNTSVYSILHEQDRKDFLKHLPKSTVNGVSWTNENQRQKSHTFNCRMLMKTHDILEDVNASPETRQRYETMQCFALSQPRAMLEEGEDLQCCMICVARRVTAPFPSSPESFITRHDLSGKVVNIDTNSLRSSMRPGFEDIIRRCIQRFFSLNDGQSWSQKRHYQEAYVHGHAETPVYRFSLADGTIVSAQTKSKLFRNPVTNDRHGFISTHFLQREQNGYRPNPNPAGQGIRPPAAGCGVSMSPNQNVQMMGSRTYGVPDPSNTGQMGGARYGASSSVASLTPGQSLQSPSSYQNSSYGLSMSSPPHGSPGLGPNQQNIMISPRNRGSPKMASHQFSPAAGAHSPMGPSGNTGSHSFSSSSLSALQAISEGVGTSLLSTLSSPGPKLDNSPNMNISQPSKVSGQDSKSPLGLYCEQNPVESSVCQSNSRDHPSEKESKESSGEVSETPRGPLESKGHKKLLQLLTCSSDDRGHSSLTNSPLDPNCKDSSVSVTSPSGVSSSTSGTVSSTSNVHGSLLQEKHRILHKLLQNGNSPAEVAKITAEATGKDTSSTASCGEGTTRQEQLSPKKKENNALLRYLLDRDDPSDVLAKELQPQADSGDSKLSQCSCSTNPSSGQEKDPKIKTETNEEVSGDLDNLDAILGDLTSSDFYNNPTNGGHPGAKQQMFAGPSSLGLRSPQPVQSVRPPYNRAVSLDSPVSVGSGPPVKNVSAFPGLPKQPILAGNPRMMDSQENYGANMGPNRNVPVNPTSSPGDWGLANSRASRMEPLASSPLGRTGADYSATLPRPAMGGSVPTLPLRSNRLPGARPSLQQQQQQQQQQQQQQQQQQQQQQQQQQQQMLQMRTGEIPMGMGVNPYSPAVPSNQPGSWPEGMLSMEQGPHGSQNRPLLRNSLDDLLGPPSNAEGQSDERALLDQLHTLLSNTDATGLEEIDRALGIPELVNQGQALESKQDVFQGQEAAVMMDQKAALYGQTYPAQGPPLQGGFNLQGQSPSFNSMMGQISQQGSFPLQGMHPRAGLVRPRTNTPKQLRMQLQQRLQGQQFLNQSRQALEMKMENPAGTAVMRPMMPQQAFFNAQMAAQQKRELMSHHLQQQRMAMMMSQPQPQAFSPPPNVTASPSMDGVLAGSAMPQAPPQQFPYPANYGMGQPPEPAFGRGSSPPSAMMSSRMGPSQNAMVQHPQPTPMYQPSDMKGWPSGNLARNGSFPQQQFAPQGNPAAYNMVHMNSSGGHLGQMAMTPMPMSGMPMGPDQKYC
Numbers without * were called inactive; ? = inconclusive; . = no result given.

SMILES | AHR act | PolyA inh | HIF activator | Platelet DG rel | p-CIP stab down
O=C(Nc1ccc(C(F)(F)F)cc1)c1csc(-c2ccncc2)n1 | 66* | 5 | 0 | 12 | -6
CCOc1ccc(C(=O)Nc2nnc(C(C)C)s2)cc1OCC | 59* | 13 | 1 | -3 | 10
COc1cc([N+](=O)[O-])ccc1NC(=O)NNC(=O)c1sccc1C | 6 | 10 | -1 | 0 | -14
COc1ccccc1NC(=O)CSc1ccc2nnc(-c3cccnc3)n2n1 | 79* | -14 | 0 | -10 | -1
C=CCc1c(C)nc2cc(-c3ccc(C)cc3)[nH]n2c1=O | 50* | -7 | 2 | -1 | -2
COC(=O)C1CC(c2ccc(Cl)cc2)=NO1 (centres undefined) | 1 | -6 | 0 | 0 | 8
Cc1ccc(S(=O)(=O)N[C@@H](CC(C)C)C(=O)N2CCC(C(=O)N[C@H](C(=O)O)C(C)C)CC2)cc1 | 0 | -4 | 0 | -4 | 12
O=C(Cn1nnc(-c2ccccc2NC(=O)c2cccs2)n1)Nc1ccccc1 | 2 | 6 | 0 | -3 | -9
COCCCN1C(=O)c2ccc(C(=O)Nc3ccccc3OC)cc2C1=O | 67* | -31 | -1 | 8 | -5
COc1ccc(N/C(N)=N/c2nc(C)cc(C)n2)c(OC)c1 | 63* | 0 | 0 | 8 | -6
O=C(Nc1ccccc1O)c1ccc([N+](=O)[O-])cc1 | 70* | 10 | 2 | 19 | -7
O=C(COc1ccccc1)N=C1SC2CS(=O)(=O)CC2N1c1ccc(F)cc1F (centres undefined) | -1 | 11 | 0 | -2 | -1
CC(=O)Nc1ccc(S(=O)(=O)N(C)CC(=O)OCC(=O)Nc2cc(C)on2)cc1 | 1 | . | . | . | .
Cc1c(C(=O)C(=O)N2CC=C(c3ccccc3)CC2)c2ccccc2n1C | 22 | 1 | 0 | -18 | 0
CCC(C(=O)NC1CCCCCC1)n1nc(C)c2c(C)n(-c3ccccc3)nc2c1=O (centres undefined) | 2 | 11 | 0 | -7 | -10
O=C(Nc1ccc(Cl)cc1)Nc1ccccc1CC[N+](=O)[O-] | 67* | 2 | 0 | -4 | -8
Cc1cc2occ(CC(=O)N(CC(C)C)c3c(N)n(Cc4ccccc4)c(=O)[nH]c3=O)c2cc1C | 5 | -4 | -1 | 1 | .
CCOC(=O)c1[nH]c2ccccc2c1NC(C)=O | 33 | -13 | 0 | -2 | 0
CC(C)NC(=O)CC(=O)N/N=C/c1ccc(Br)cc1 | 53* | 13 | . | -1 | -9
O=C(Cn1nc(C(=O)O)c2ccccc2c1=O)Nc1cc(S(=O)(=O)N2CCCCC2)ccc1Cl | 1 | . | . | . | .
C[C@@H]1CN(c2c(F)c(N)c3c(=O)c(C(=O)O)cn(C4CC4)c3c2F)C[C@H](C)N1 | . | . | . | . | 1
COC(=O)Nc1nnc(-c2ccccc2Cl)s1 | 55* | -6 | 2 | 0 | 4
S=C(NCc1ccccc1)Nc1ccc(Oc2ccccc2)cc1 | 74* | -6 | -15 | -8 | 6
CCCc1nn2c(=O)cc(COc3ccc(NC(=O)c4ccco4)cc3)nc2s1 | 3 | 16 | 0 | 4 | -2
Fc1ccccc1Nc1nc(-c2ccncc2)nc2ccccc12 | 56* | -30 | 0 | 4 | -11
SMILES | AHR act | PolyA inh | HIF activator | Platelet DG rel | p-CIP stab down
C=CCOc1c(Br)cc(CNc2ccc(NC(=O)C(C)C)c(OC)c2)cc1OCC | 67* | 15 | 0 | 2 | 0
CC(=O)Oc1ccc2ccccc2c1C(NC(=O)Cc1ccccc1)c1ccc(Cl)cc1 (centres undefined) | 12 | 12 | -1 | 7 | 12
COc1ccc(C(C)=O)cc1COc1ccc(F)cc1 | 13 | -10 | -2 | 0 | 3
COc1ccc(-c2nc3ccc(N4CCN(C)CC4)cc3c(=O)[nH]2)cc1 | 56* | 1 | 0 | -7 | -2
COc1cccc(NC(=O)CCc2nnc3ccc(NCc4ccco4)nn23)c1 | 12 | -2 | 0 | -13 | 2
Nc1c2c(nc3ccc(Br)cc13)N(Cc1ccccc1)CC2 | 50* | -5 | 0 | 0 | 5
COC(=O)[C@@H](Cc1c[nH]c2ccccc12)NC(=O)C1CCCN(S(=O)(=O)c2ccc(C)cc2)C1 (some centres undefined) | . | -28 | 0 | 3 | 35
Nc1ccc2nn(-c3cccc4ccccc34)nc2c1 | 48* | 12 | 0 | -5 | -6

Screening results deposited in PubChem BioAssay by several laboratories.
